# PubChem BioAssay (NCATS)
# Results filed as inconclusive are left out. Unmarked numbers belong to inactive results. The source made the active and inactive calls. Calls come from the whole dose curve; as a rule, active = well fitted inhibition curve with a large enough effect; inconclusive = small, poorly fitted or top-dose-only effect; inactive = flat fitted curve, though single readings scatter.
# Tested on: astro (control astrocytes)
# Assay: Drug repurposing screens with cells derived from glioblastoma tumor samples (AID 1345199); note: nearly all actives have a fitted effect of over 40% in size
# Conditions: viability, ATP luminescence, 48 h; series mostly up to 45.9 µM; activity, negative = cell killing: at the top concentration
# Description: CD133+ cells were isolated from GBM patient biopsies and cultured as neurospheres. Neurospheres from four patients were used to screen the NCATS pharmaceutical collection (NPC) library of approved drugs and bioactive compounds. […] The neurospheres were incubated with drugs for 48 hours in 1536-well format, then assayed with an ATP content cell viability assay. […] These hits were cherry picked to confirm activity in the four original GBM lines screened plus three other slower growing GMB lines (unable to yield enough cells for a full primary screen). Variable activities of the confirmed primary hits in the different GBM patient lines were observed. The patient line 206 responded to the greatest number of compounds and line 923 responded to the least amount of active compounds.
# % is set by controls: 0 for no effect and ±100 for the full control effect; potency is the fitted concentration of half-maximal effect.
Structure (SMILES),Potency,"activity, negative = cell killing"
NC(N)=NC(N)=NCCc1ccccc1,inactive,
CN(C)CCc1c[nH]c2ccc(CS(=O)(=O)N3CCCC3)cc12,,-14.1%
COc1ccc2c(c1)c(CC(=O)OCC(=O)O)c(C)n2C(=O)c1ccc(Cl)cc1,,-15.4%
Cc1cc(NS(=O)(=O)c2ccc(N)cc2)no1,,-15.5%
NCCCC(O)(P(=O)(O)O)P(=O)(O)O,,2.1%
NNC(=O)c1ccncc1,,-9.8%
COc1ccc2cc3[n+](cc2c1OC)CCc1cc2c(cc1-3)OCO2,6.31 µM (active),
NC(=O)N1c2ccccc2CC(=O)c2ccccc21,,-27.7%
COC(c1ccccc1)(c1ccccc1)[C@H](Oc1nc(C)cc(C)n1)C(=O)O,,-12%
CCN(C)C(=O)Oc1cccc([C@H](C)N(C)C)c1,,-11.5%
CCCN[C@H]1CCc2nc(N)sc2C1,,-6.2%
Clc1ccccc1CN1CCc2sccc2C1,,-13.6%
COCCCOc1cc(C[C@@H](C[C@H](N)[C@@H](O)C[C@H](C(=O)NCC(C)(C)C(N)=O)C(C)C)C(C)C)ccc1OC,,-2.44%
CCn1cc(C(=O)O)c(=O)c2cc(F)c(N3CCNCC3)nc21,,-8.93% [at 21.2 µM]
COc1nc(N)nc2c1ncn2[C@@H]1O[C@H](CO)[C@@H](O)[C@@H]1O,,-14.9%
CC[C@H](C)C(=O)O[C@H]1C[C@@H](C)C=C2C=C[C@H](C)[C@H](CC[C@@H]3C[C@@H](O)CC(=O)O3)[C@H]21,0.447 µM (active),
CCC(=O)O[C@]1(C(=O)CCl)[C@@H](C)C[C@H]2[C@@H]3CCC4=CC(=O)C=C[C@]4(C)[C@@]3(F)[C@@H](O)C[C@@]21C,,-15.1%
CC(C)C1CCC(C(=O)N[C@H](Cc2ccccc2)C(=O)O)CC1 (stereo not given in full),,-17.4%
C[C@@H](CN1CC(=O)NC(=O)C1)N1CC(=O)NC(=O)C1,,-16.3%
CNC1CCCN(c2c(F)cc3c(=O)c(C(=O)O)cn(C4CC4)c3c2OC)C1 (stereo not given),,0.157%

Structure (SMILES),Potency,"activity, negative = cell killing"
CCCc1cc(C(N)=S)ccn1,,-13.7%
CCOC(=O)c1ccc(OC(=O)CCCCCN=C(N)N)cc1,,-1.76% [at 21.2 µM]
C1CCC(C(CC2CCCCN2)C2CCCCC2)CC1 (stereo not given),15.8 µM (active),
OC(Cn1cncn1)(Cn1cncn1)c1ccc(F)cc1F,,-2.05%
CC(=O)[C@H]1CC[C@H]2[C@@H]3CCC4=CC(=O)CC[C@]4(C)[C@H]3CC[C@]12C,,-27.9%
O=C(O)c1cc(=O)[nH]c(=O)[nH]1,,-12.8%
O=NN(CCCl)C(=O)NC1CCCCC1,,-15.9%
COc1ncnc(NS(=O)(=O)c2ccc(N)cc2)c1OC,,-10.6%
CN1CCN(c2c(F)cc3c(=O)c(C(=O)O)cn4c3c2OCN4C)CC1,,-11.5%
CCC(=O)O[C@]1(C(=O)SCF)[C@H](C)C[C@H]2[C@@H]3C[C@H](F)C4=CC(=O)C=C[C@]4(C)[C@@]3(F)[C@@H](O)C[C@@]21C,,-18.9% [at 21.2 µM]
CCc1cc(C(N)=S)ccn1,,-9.75%
Nc1nc(F)nc2c1ncn2[C@@H]1O[C@H](CO)[C@@H](O)[C@@H]1O,inactive,
C[C@]12C=CC(=O)C=C1CC[C@@H]1[C@@H]2C(=O)C[C@@]2(C)[C@H]1CC[C@]2(O)C(=O)CO,,-15.3%
O=c1cc(O)c(Cl)c[nH]1,,-1.15%
Cc1noc(NS(=O)(=O)c2ccc(N)cc2)c1C,inactive,
CCN[C@H]1C[C@H](C)S(=O)(=O)c2sc(S(N)(=O)=O)cc21,,-12%
CC(=O)Oc1ccccc1C(=O)Nc1ncc([N+](=O)[O-])s1,5.01 µM (active),
CC(C(=O)O)c1ccc2c(c1)CC(=O)c1ccccc1S2 (stereo not given),,-25.3%
NC(=O)c1cccnc1,,-11.4%
CCn1cc(C(=O)O)c(=O)c2cc(F)c(N3CCNCC3)cc21,inactive,
